Sampled rows, rich in hits. Any-hit rate of the full collection: about 2.2%.
beta cell repl: inducers of MIN6 beta-cell proliferation, primary screen, ATP luminescence, uHTS | MIN6 cells proliferation, ATPlite luminescence, 48 h; cells starved in 0.2% serum; 100% = growth in 10% serum | 0.29% of 330,000 active | proliferation, % at 10 µM;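 active means compounds whose signal lies at least 3.5 SD above the mean of all wells on their plate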;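 further: 0% = DMSO-treated cells in low-serum medium and 100% = 10% serum control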
Myeloid diff MLP: induction of myeloid progenitor differentiation, primary screen, cell-based, flow cytometry, MLPCN library | ER-HoxA9 myeloid progenitors, lysozyme-GFP differentiation | calls only at 10 µM | 1% of 360,000 active | AID 624256, 2012;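 active means normalized GFP-positive differentiation at or above the plate's own cutoff, the solvent-only control mean plus 3 SD; inconclusive means no clear call, values can overlap the other calls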;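 further: cells exposed to compound for four days before flow analysis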
iPSC survival up: enhancers of single-cell hiPSC survival, primary screen, ATPlite luminescence; 100% = ROCK inhibitor wells, 0% = DMSO; 0.044% of 360,000 active; survival enhancement, % at 20 µM; in the data active means survival enhancement above about 18%;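 further: cells exposed to compounds for 16 hours before the ATP read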
Cardio protect: cardioprotection against H2O2-induced cell death, primary screen, uHTS, H9c2 cells, ATPLite luminescence | protection from H2O2 cell death, % at 20 µM | H9c2 cardiomyocytes, H2O2 injury protection, 2 h | 0.63% of 360,000 active;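 active means compounds giving at least 50% protection of heart cells from peroxide-induced death in the single-dose screen, raw or plate-pattern-corrected value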;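 further: 0% = DMSO wells with peroxide and 100% = DMSO wells without peroxide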
ABCB6 inh 2: ABCB6 transporter inhibitors, primary screen, K562-ABCB6 cells, flow cytometry, MLPCN library. ATP-binding cassette sub-family B member 6 (Homo sapiens), Q9NP58. K562-ABCB6 porphyrin accumulation, 1 h; active compounds read low. fluorescence ratio to DMSO, % at 10 µM. 0.19% of 360,000 active. AID 602162, 2011;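 active means fluorescence ratio to DMSO below 75%, the collection mean minus 3 SD; inconclusive means too few cells collected in the well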;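 further: signal is porphyrin accumulated inside mitochondria; 100% equals median channel fluorescence of DMSO control wells; lower ratio means ABCB6 inhibition with less porphyrin fluorescence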
Starred values were filed as active, the others as inactive; i = inactive; ? = inconclusive; · = no result given; + = active, no number; ! = not active in a repeat.

SMILES | beta cell repl | Myeloid diff MLP | iPSC survival up | Cardio protect | ABCB6 inh 2
CCOC(=O)C1=C(C)OC(N)=C(C#N)C1c1ccsc1 (centres undefined) | -4 | i | 4 | 3 | 105
COc1ccc(C2=NN(C(=S)Nc3ccccc3)C(c3ccccc3)C2)cc1 (centres undefined) | 5 | i | -1 | -5 | 102
O=C(CSc1ccc(Cl)cc1)Nn1cnnc1 | -6 | + | -2 | -3 | i
COc1ccc(N(CC(=O)Nc2ccc3c(c2)OCO3)S(=O)(=O)c2ccccc2)c(OC)c1 | 0 | i | -1 | 54* | 100
C[C@@H](C(=O)Nc1nc(-c2ccccn2)cs1)N1C(=O)C2CCCCC2C1=O (some centres undefined) | -2 | i | 0 | 95* | 101
Cc1ccc(NS(=O)(=O)c2cc(-c3n[nH]c(=O)c4ccccc34)ccc2C)cc1 | -2 | + | 0 | 50* | 95
Cc1ccc(NC(=O)c2ccc(NCCCN3CCC(C)CC3)c([N+](=O)[O-])c2)c(C)c1 | -5 | i | 1 | -2 | 97
CC(=O)NC(c1cc(F)c2cccnc2c1O)C1CC1 (centres undefined) | -1 | i | -1 | 55* | 84
O=C(NNC(=O)c1ccccc1O)c1ccc(S(=O)(=O)Nc2ccccc2)cc1 | -3 | i | 1 | 58* | 99
COc1ccc(OC)c(C(=O)COC(=O)C2CC3CCCC(C2)C3=O)c1 (centres undefined) | -2 | i | 1 | -11 | 93
O=C(NCCCn1ccnc1)c1ccc2nccnc2c1 | -1 | + | 0 | 0 | 102
Cc1ccc(S(=O)(=O)Nc2ccc(Nc3nccn4c(-c5ccccc5Oc5ccccc5)cnc34)cc2)cc1 | · | i | 2 | -9 | 102
CNC(=O)COC(=O)c1ccc(OCC(=O)Nc2ccccc2OC)c(OC)c1 | 3 | i | -2 | 1 | 101
CN(C)S(=O)(=O)N1CCC(Oc2ccc(C(=O)N3CCCCCCC3)cc2)CC1 | -2 | ? | 0 | -6 | 86
COc1cccc(-c2nc3c(c(SCC(=O)N4CCOCC4)n2)Cc2c(CO)cnc(C)c2O3)c1 | -1 | i | 0 | 72* | 89
COc1ccc(-n2c(-c3ccco3)n[nH]c2=S)cc1 | -2 | i | -1 | 1 | 98
O=C(NC1CCc2ccccc21)c1cc(COc2ccc(F)cc2Cl)on1 (centres undefined) | -2 | i | 0 | -2 | 98
Fc1ccc(/C=N/NC2=Nc3cccc4cccc2c34)cc1 | -2 | + | -2 | -10 | 114
Cc1ccc(Cn2c(C(C)Nc3nc(-c4ccc(Cl)cc4)cs3)nc3cc(C(=O)NCCCO)ccc32)cc1 (centres undefined) | -7 | + | -1 | -18 | 101
C=CCn1c(SCC(=O)c2cccs2)nc2sc(C)c(C)c2c1=O | -1 | + | 1 | -4 | 88
CC1(C)Cc2c(sc(NC(=O)c3ccc(C(=O)c4ccccc4)cc3)c2C(N)=O)C(C)(C)N1 | -7 | + | 0 | 6 | 99
CCOc1ccccc1NC(=O)NNS(=O)(=O)c1ccc([N+](=O)[O-])cc1 | -3 | i | 0 | 5 | 98
COc1cccc(/C=N/Nc2ncnc3scc(-c4ccccc4)c23)c1OC | 1 | ? | 0 | 60* | 99
CCN(CC)C(=O)C1CCN(S(=O)(=O)c2c(C)noc2/C=C/c2cccc(C)c2)CC1 | -7 | + | 1 | -8 | 101
COCCn1c(N2CCN(c3ccc(OC)cc3)CC2)nc2c1c(=O)[nH]c(=O)n2C | 2 | i | 0 | 0 | 94
SMILES | beta cell repl | Myeloid diff MLP | iPSC survival up | Cardio protect | ABCB6 inh 2
Cc1cc(C)cc(N(C(=O)CNS(=O)(=O)c2ccccc2)C(C(=O)NCc2ccccc2)c2ccc(C)o2)c1 (centres undefined) | -2 | i | 3 | 13 | 96
CC(C)n1cnc2c(N(C)c3ccccc3)nc(N(CCN(C)C)Cc3ccccc3)nc21 | -8 | + | -2 | -6 | 106
CC(C)c1ccc(S(=O)(=O)N2CCN(CC(=O)c3ccc(O)c(O)c3)CC2)cc1 | -3 | i | 0 | 56* | 99
COCCNC(=O)COC(=O)c1ccc(OCC(=O)Nc2ccccc2OC)c(OC)c1 | 0 | i | 0 | 56* | 96
CC(=O)n1cc(Nc2ccccc2C(=O)O)c2ccccc21 | 0 | i | -1 | 6 | 100
CCn1c(/C=C/c2ccc(O)c(O)c2)nc2ccccc2c1=O | -2 | i | -1 | 70* | 99
O=C(COc1ccccc1)NC1CCN(Cc2ccccc2)CC1 | 2 | i | 5 | -1 | 109
Cc1ccccc1Sc1ccc(N)cn1 | -4 | + | 2 | 4 | 119
COCCCN1C(=O)c2ccc(C(=O)NCc3ccco3)cc2C1=O | -1 | · | -2 | 7 | 96
COC(=O)c1oc2c(c1C)C(=O)CC(C)(C)C2 | -1 | i | 0 | 14 | 99
O=C(CSC1=NS(=O)(=O)c2cc(F)ccc2N1)NCCc1ccccc1 | -1 | i | 0 | -1 | 101
COc1cc(-c2nnc(SCC(=O)N(Cc3ccccc3)C(C)(C)C)o2)cc(OC)c1OC | -3 | + | 0 | -7 | 92
Cc1ccc(C)c(CSc2nc3[nH]ncc3c(=O)[nH]2)c1 | -2 | ? | -2 | 6 | 89
Cn1c(=O)c2c(nc(CN3CCN(C(=O)c4ccco4)CC3)n2CCCc2ccccc2)n(C)c1=O | 1 | i | 2 | 52* | 93
Cc1cc(C)c(S(=O)(=O)N2CCN(C(=O)N3CCOCC3)CC2)c(C)c1 | -1 | i | 0 | 1 | 99
Cc1ccc(NC(=O)CCn2c(=O)c3cccn3c3ccccc32)c(C)c1 | -1 | i | 0 | 4 | 102
CCN(CC)S(=O)(=O)c1ccc(N2CCOCC2)c(NC(=O)c2cccc3c(=O)c(C)c(-c4ccccc4)oc23)c1 | -2 | i | 0 | 45 | 88
CCCN(Cc1nc(-c2ccc(Cl)cc2)no1)CC1CCCO1 (centres undefined) | -2 | i | 0 | -3 | 98
O=c1[nH][nH]cc1C=Nc1ccc(Cl)cc1Cl | 0 | i | -2 | 0 | 97
Cc1ccc(C(=O)NNC(=O)c2ccccc2OCc2c(C)noc2C)cc1 | -2 | i | 0 | -1 | 99
CCOC(=O)C1CCN(C(=O)C2(NC(=O)NC3CCCCC3)CCCCC2)CC1 | -1 | i | 0 | 1 | 91
CC(C)(C)C(=O)Nc1ccc(C(=O)N/N=C/c2ccccc2OC(=O)c2ccccc2)cc1 | -3 | i | 0 | 52* | 92
CC1(C)OC(=O)N(CC(=O)Nc2ccccc2)C1(C)O (centres undefined) | -1 | i | 0 | 2 | 96
CCCN1C(=O)/C(=C/c2c(NCCCOC(C)C)nc3c(C)cccn3c2=O)SC1=S | -4 | + | 0 | -11 | i
NNC(=O)c1csc(-c2cccc(C(F)(F)F)c2)n1 | 0 | + | 0 | 5 | 102

Screening results: PubChem, several laboratories
